# In PubChem BioAssay (Tox21):
# Inconclusive results are not listed. Values without a mark were called inactive. Active and inactive are the calls of the source. The call rests on the fitted dose curve; in most records, active means well fitted cell-killing curve with a large enough effect in the repeat runs; inconclusive means weak or mixed curves, or effect the other way; inactive means flat fitted curve, though single readings scatter.
# Assay: cAMP Responsive Elements (CRE) small molecule agonists, cell-based qHTS assay: qHTS cell viability counter screen (AID 2060914); further: nearly all actives have a fitted effect of over 50% in size
# Details: CRE-bla HEK293T viability, CellTiter-Glo luminescence, 5 h; series mostly up to 92.4 µM; activity change, negative = cytotoxicity: at the top concentration
# Outline: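 In the same wells as the reporter read, viability of CRE-bla HEK 293T cells was quantified by CellTiter-Glo luminescence after a 3 h compound exposure.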
# On the % scale 0 is the no-effect control and ±100 the full control effect; potency means the concentration at half of the fitted maximal effect.
SMILES,"activity change, negative = cytotoxicity",Potency
Cc1occc(=O)c1OC(=O)C(C)C,6.37%,–
Cc1cc(N)n(-c2ccccc2)n1,1.51%,–
COc1cc2nc(N(C)CCCNC(=O)C3CCCO3)nc(N)c2cc1OC (stereo not given),1.07% [at 42.5 µM],–
CCc1nn(CCCN2CCN(c3cccc(Cl)c3)CC2)c(=O)n1CCOc1ccccc1,-17.6% [at 42.5 µM],–
CCCCC(CC)COC(=O)c1ccc(O)cc1 (stereo not given),-22.4%,–
CCc1ccc(O)c(C(C)(C)C)c1,-22.4%,–
CCCCCCCCCCCCCCCC[N+](C)(C)CCN(Cc1ccc(OC)cc1)c1ncccn1,–,26.6 µM (active)
Cc1cn([C@H]2C=C[C@@H](CO)O2)c(=O)[nH]c1=O,–,inactive
Cc1ccc2cccnc2c1,7.33%,–
CCOC(=O)O[C@]1(C(=O)OCCl)CC[C@H]2[C@@H]3CCC4=CC(=O)C=C[C@]4(C)[C@H]3[C@@H](O)C[C@@]21C,5.79% [at 42.5 µM],–
CO[C@@H]1COCC[C@@H]1N[C@@H]1CC[C@@](C(=O)N2CCc3ncc(C(F)(F)F)cc3C2)(C(C)C)C1,7.84%,–
Nc1cc(C(=O)O)c(O)c(S(=O)(=O)O)c1,2.94%,–
C=CC(=O)OCC(O)COc1ccccc1 (stereo not given),6%,–
CCCCCCCC/C=C\CCCCCCCCO,0.808%,–
CCNc1cc(O)ccc1C,4.68%,–
C=CC(C)(CCC=C(C)C)OC(C)=O (stereo not given),–,inactive
NC(=O)n1c(O)c(C(=O)c2cccs2)c2cc(Cl)ccc21,-6.91% [at 42.5 µM],–
CC[C@]1(O)C[C@@H]2CN(CCc3c([nH]c4ccccc34)[C@@](C(=O)OC)(c3cc4c(cc3OC)N(C)[C@H]3[C@@](O)(C(=O)OC)[C@H](OC(C)=O)[C@]5(CC)C=CCN6CC[C@]43[C@@H]65)C2)C1,–,inactive
CC(C)OC(=O)c1cc2c(OCC(O)CNC(C)(C)C)cccc2[nH]1 (stereo not given),5.87% [at 42.5 µM],–
CC(C)C(OC(=O)c1ccccc1)C(C)(C)COC(=O)c1ccccc1 (stereo not given),-26.1%,–

SMILES,"activity change, negative = cytotoxicity",Potency
CC(C)(C)c1cc(/C=C2\SC(=N)NC2=O)cc(C(C)(C)C)c1O,-22.4%,–
N#C[C@@H]1C[C@@H]2C[C@@H]2N1C(=O)[C@@H](N)C12CC3CC(CC(O)(C3)C1)C2,-3.48% [at 42.5 µM],–
CCCCOc1cc(C(=O)OCCN(CC)CC)ccc1N,-7.98% [at 42.5 µM],–
CC(C)CCOC(=O)c1ccccc1,18.2%,–
COc1cc(C(=S)N2CCOCC2)cc(OC)c1OC,-28.9% [at 42.5 µM],–
CC(=O)C(C)O (stereo not given),5.65%,–
CC(C)C1=CC2=CC[C@@H]3[C@](C)(CCC[C@@]3(C)C(=O)O)[C@H]2CC1,-6.39%,–
CCCCN(CCO)CCCC,-21.3%,–
CN(C)CCOC(c1ccccc1)c1ccccc1,–,inactive
CCCCNc1c(C(=O)OCC)c(C)nc2c1cnn2CC,-0.699% [at 42.5 µM],–
CC(O)CNCC(C)O (stereo not given),–,inactive
O=C(Oc1ccccc1)c1cccc(C(=O)Oc2ccccc2)c1,-0.532%,–
CC(=O)OCCN(CCOC(C)=O)c1ccc(N=Nc2ccc([N+](=O)[O-])cc2C#N)cc1,-10.2%,–
N#Cc1ccccc1O,-10.9%,–
O=C(O)c1ccc(OCCCOc2ccc(C(=O)O)cc2)cc1,-10.5% [at 42.5 µM],–
NCCNCCNCCN,–,inactive
CC(C)(C)CC(C)(C)c1ccc(OCCO)cc1,-29.5%,–
CC1(C)[C@@H](O)CC[C@]2(C)[C@H]3C(=O)C=C4[C@@H]5C[C@@](C)(C(=O)O)CC[C@]5(C)CC[C@@]4(C)[C@]3(C)CC[C@@H]12,-2.03%,–
CCC(C)COC(C)=O (stereo not given),2.81%,–
CC(C)(C)c1ccc(N)cc1,9.12%,–
